Among the data in PubChem BioAssay AID1051 (The Scripps Research Institute Molecular Screening Center, 2008) are TR-FRET ratio values, retold here.

In all, about 99,000 compounds went through this assay and about 340 (0.34%) were called active. This is one part of a sample in which actives are shown more often than they occur. A number with no mark means an inactive call. No stated cut-off is given here; in the data, active means TR-FRET ratio above about 2300; inactive means the rest.

A short description of the experiment: TR-FRET detection interference compounds, primary screen, artefact control for PPARgamma SRC-1 recruitment agonists, biochemical, TR-FRET emission ratio (AID 1051). The following applies: TR-FRET detection artefact counter-screen, at 8 µM, hits give high values. (TR-FRET usually uses a lanthanide donor and a delayed reading to cut background.)
In the case of `COC(=O)c1onc(-c2c(OC)cc(OC)cc2OC)c1C(=O)OC`, the TR-FRET ratio was 1640.
The figure for `CCN1CCN(CC(=O)c2cc(OC)c(OC)c(OC)c2)CC1` is 1990.
In the case of `CC1CCCN(S(=O)(=O)c2ccc(N(C(=O)c3cnccn3)C(C(=O)NC3CCCCC3)c3cccs3)cc2)C1` (centres undefined), the TR-FRET ratio was 1760.
Under `Cc1ccccc1-c1n[nH]c(=S)n1/N=C/c1ccc(-c2ccccc2Br)o1` stands 2950 (active); under `CCOc1cnc(-c2c(-c3ccccc3Cl)noc2C)o1`, 1830.
Under `CSc1nc2ccccc2c(=O)n1Cc1ccc(F)cc1` stands 1720.
The figure for `Cc1nn(C)c(C(=O)NNC(=S)NC2CCCCC2)c1Cl` is 1630; for `O=C(CO/N=C/c1ccc(OC(F)F)cc1)NCc1ccc(F)cc1` it is 1970.
In the case of `COC(=O)c1c(C)[nH]c(C)c1-c1ccc([N+](=O)[O-])cc1`, the TR-FRET ratio was 1710.
The figure for `Cc1ccc(-c2cc(C(=O)NCc3cn(C)nc3C)c3cc(Br)ccc3n2)cc1` is 2880 (active).
Under `CCOc1ccc(/C=N/NC(=O)C(C)Sc2ccccn2)cc1OCC` (centres undefined) stands 1650.
Under `Cc1coc(C)c1C(=O)CC1(O)C(=O)N(C)c2ccc(Cl)cc21` (centres undefined) stands 1870; under `CCOc1ccc(N(CC(=O)NCCc2ccc(OC)cc2)S(C)(=O)=O)cc1`, 1790; under `CCOC(=O)Cc1csc(SCc2cc(=O)oc3cc(O)ccc23)n1`, 1620.
As for `Cc1cc(NC(=O)CSc2nc3c(cc2C#N)CCCCC3)no1`, the TR-FRET ratio was 1930.
Under `Cc1nc(N2CCN(c3ccccn3)CC2)c2c(C)c(C(=O)Nc3ccc(F)cc3)sc2n1` stands 1920; under `Cc1ccc(NS(=O)(=O)c2cccs2)cc1S(=O)(=O)N1CCCCCC1`, 2400 (active); under `N#Cc1c(-c2ccc(Cl)cc2)c2c([nH]c1=S)CCCC2`, 2380 (active).
Under `CCn1c(COc2ccccc2)nnc1SCC(=O)NCc1ccco1` stands 1770.
The figure for `COc1ccc(CCC(=O)OCC(=O)Nc2ccc(C)c(S(=O)(=O)N(C)C)c2)cc1` is 1760; for `CCN(CC)P(=O)(Nc1ccc(SC(F)F)cc1)c1ccc(N(C)C)cc1NC(=O)c1ccco1` (centres undefined) it is 1800; for `C/C(=N/O)c1ccc(N2C(=O)C3C4C=CC(C3C2=O)C2C3C(=O)N(c5ccc(/C(C)=N/O)cc5)C(=O)C3C42)cc1` (centres undefined) it is 1760.
With `Cc1cccc(NC(=O)c2ccc3ccccc3n2)n1`, the TR-FRET ratio is 2320 (active).
As for `O=S(=O)(NCc1ccccc1)c1ccc(S(=O)(=O)N2CCCC2)cc1`, the TR-FRET ratio is 1770.
The figure for `C=CCn1c(=NC(=O)c2cccs2)sc2cc(NC(C)=O)ccc21` is 2340 (active); for `COc1ccccc1-c1nnc(NC(=O)c2cccc(N3C(=O)CCC3=O)c2)o1` it is 1920; for `CC(=O)NC1=NN(C(C)=O)C(C)(c2ccc(C)cc2)S1` (centres undefined) it is 1950.
The figure for `Cc1cc(C)nc(/N=C2\NC(=O)CC(C(=O)O)N2c2ccc(Cl)cc2Cl)n1` (centres undefined) is 1900; for `O=C(NNS(=O)(=O)c1ccc(F)cc1)c1cnccn1` it is 1930; for `O=C(Nc1nnc(-c2ccco2)o1)c1ccc(S(=O)(=O)N2CCOCC2)cc1` it is 1880.
Turning to `CCOC(=O)NC(=O)C(=CNc1cccc(OC)c1)C(=O)NC(=O)OCC`, the TR-FRET ratio was 1950.
The figure for `O=C(Nc1cccnc1)c1ccc(Cl)cc1[N+](=O)[O-]` is 2040.
As to `CCC(C)NC(=O)/C=C/c1ccc(S(=O)(=O)NCc2ccco2)cc1` (centres undefined), the TR-FRET ratio is 1910.
As to `Cc1ccc(N2C(=O)C(CC(=O)Nc3cccc(F)c3)N(CCc3ccncc3)C2=O)cc1` (centres undefined), the TR-FRET ratio was 1810.
Under `Cc1ccccc1CC1(CO)CCCN(Cc2ccc3c(c2)OCCO3)C1` (centres undefined) stands 1710.
The figure for `Cc1cc(C)cc(NC(=S)NCCCN2CCOCC2)c1` is 1640; for `CCCOc1ccc(N/C=C/C(=O)C(C)(C)C)cc1` it is 1770.
For the compound `Cc1nc(N2CCOCC2)c2c(C)c(C(=O)Nc3ccc(C(F)(F)F)cc3)sc2n1`, the TR-FRET ratio is 1820.
With `Cc1cc(NC(=O)COC(=O)c2ccc(F)c(S(=O)(=O)N3CCOCC3)c2)no1`, the TR-FRET ratio was 1740.
Under `O=S(=O)(Nc1cc(S(=O)(=O)N2CCOCC2)ccc1N1CCCC1)c1cccs1` stands 1650; under `CC(C)CC(CC(C)C)=NNC(=O)c1ccc(CSc2nncn2C)cc1`, 1890.
For `O=c1c2ccccc2c(-c2ccccc2)nn1Cc1ccccc1`, the TR-FRET ratio was 1740.
The figure for `CC(=O)Nc1ccc(/C=N/NC(=O)c2cccs2)cc1` is 1750.
As to `C=CCn1c(=NC(=O)c2ccc(S(=O)(=O)N3CCCC3)cc2)sc2cc(NC(C)=O)ccc21`, the TR-FRET ratio was 1920.
For `Clc1cccc(-c2nc(NCC3CCCO3)c3ccccc3n2)c1` (centres undefined), the TR-FRET ratio is 1630.
For the compound `C/C(CC(=O)Nc1cccc(F)c1)=N\NC(=O)C(=O)NC1CCCCC1`, the TR-FRET ratio is 1840.
As to `O=C(N/N=C/c1ccc([N+](=O)[O-])o1)c1cccc(S(=O)(=O)N2CCOCC2)c1`, the TR-FRET ratio is 2000.
Under `CCc1[nH]nc(C(=O)N2CCCC(CNS(=O)(=O)c3cccs3)C2)c1C` (centres undefined) stands 1580; under `Cc1noc(C)c1COc1cccc(C(=O)Nc2cccnc2)c1`, 1740; under `S=c1[nH]nc(COc2ccccc2)n1-c1ccccc1`, 1980.
The figure for `Cc1cccc(-c2nc3ccccc3c(=O)n2NC(=O)Cc2ccc(Cl)cc2)c1` is 1630; for `COc1cc(/C=C/C(=O)OCC(=O)N2CCOCC2)ccc1OCC#N` it is 1960; for `CC(NC(=O)CCC(=O)N1CCN(S(=O)(=O)c2ccc(Cl)cc2)CC1)c1ccccc1` (centres undefined) it is 2170.
For `COc1ccc(NC(=O)COC(=O)c2ccncc2)c(OC)c1`, the TR-FRET ratio is 1980.
Under `O=C(COC(=O)c1ccc(F)cc1)Nc1nc2ccc([N+](=O)[O-])cc2s1` stands 1760; under `CNS(=O)(=O)c1ccc(N2CCCC2=O)c([N+](=O)[O-])c1`, 1690.
Under `Cc1nc2ccc(NC(=S)N3CCC(C)CC3)cc2nc1C` stands 1940; under `O=C(Nc1ccc([N+](=O)[O-])cc1)C1(c2ccccc2)CCOCC1`, 1740; under `CCOC(=O)C1CCCN(C(=O)c2cccc(S(=O)(=O)N3CCOCC3)c2)C1` (centres undefined), 1820.
Take `Cn1cc(CCC(=O)N2CCCC(C(=O)c3ccc(C(C)(C)C)cc3)C2)cn1` (centres undefined): the TR-FRET ratio was 2020.
On to `CC(C)n1c(=O)[nH]c2cc(C(=O)Nc3ccccc3)ccc21`, for which the TR-FRET ratio is 1850.
For the compound `COc1ccc(/C=N/NC(=O)Cn2cc(C(F)(F)F)ccc2=O)cc1`, the TR-FRET ratio was 1880.
Under `Cc1ccc(NC(=S)N(CCN2CCCCC2)Cc2ccco2)cc1C` stands 1560.
Under `CCN(CC)C(=O)Cn1cc(S(=O)(=O)CC(=O)NCc2ccc3c(c2)OCO3)c2ccccc21` stands 1870.
